# Assay results published in PubChem BioAssay AID488975 (Johns Hopkins Ion Channel Center, 2010).
# Among all 310,000 compounds or so, about 2,600 (0.84%) were called active.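 The calls were made as follows: active = B-score over 3 SD under the library average, and starting fluorescence ratio not unusually high; inactive = the rest.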 The list comes from a sample in which actives are over-represented; it also holds similar structures and randomly drawn compounds.
# Molecular target: High affinity choline transporter 1 (Homo sapiens) (UniProt Q9GZV3)
# Assay: inhibitors of human choline transporter CHT (AID 488975);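 as to B-score: choline stimulus applied at its EC90 after an EC20 pre-addition; B-score computed on integrated fluorescence ratio after choline addition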
# Conditions: CHT-expressing cells, membrane potential dye, choline response, at 10 µM; active compounds read low
# Sequence of High affinity choline transporter 1 (Homo sapiens) (Q9GZV3 whole entry, looked up): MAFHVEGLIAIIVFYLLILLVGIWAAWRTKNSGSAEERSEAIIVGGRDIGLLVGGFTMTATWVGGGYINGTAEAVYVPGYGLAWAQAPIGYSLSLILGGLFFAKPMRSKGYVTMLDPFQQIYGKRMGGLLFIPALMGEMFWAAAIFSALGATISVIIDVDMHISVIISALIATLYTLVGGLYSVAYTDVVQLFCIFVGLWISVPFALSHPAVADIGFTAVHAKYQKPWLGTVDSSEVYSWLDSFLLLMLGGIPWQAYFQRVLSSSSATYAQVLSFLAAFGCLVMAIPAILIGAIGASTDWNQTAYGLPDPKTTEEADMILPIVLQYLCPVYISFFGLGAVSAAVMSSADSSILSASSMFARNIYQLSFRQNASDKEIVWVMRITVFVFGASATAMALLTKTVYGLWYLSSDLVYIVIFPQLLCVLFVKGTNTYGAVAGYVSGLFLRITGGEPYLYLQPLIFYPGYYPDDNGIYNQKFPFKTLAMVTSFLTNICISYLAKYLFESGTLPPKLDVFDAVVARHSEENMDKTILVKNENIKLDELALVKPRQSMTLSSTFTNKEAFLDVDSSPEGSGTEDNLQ
row,Compound,B-score
1,COc1ccc2c(c1)[C@]13CCCCC1C(C2)N(C)CC3 (stereo not given in full),inactive
2,COc1ccc(N2C(=O)/C(=C/c3ccco3)C(=O)NC2=S)cc1,inactive
3,C=CCN1C(=O)NC(=O)/C(=C/c2ccc(OCC(=O)Nc3ccc(C)cc3)cc2)C1=O,inactive
4,O=C(N/N=C/c1c(O)n(C2CC2)c(=S)[nH]c1=O)c1ccccc1,inactive
5,C[N+]1(C)CCOC(O)(c2ccc(-c3ccc(C4(O)C[N+](C)(C)CCO4)cc3)cc2)C1 (stereo not given),-5.22 (active)
6,COc1ccc(CNCCc2c[nH]c3ccccc23)cc1OC,inactive
7,CC[C@H]1CC2CN3CCc4c([nH]c5ccccc45)C(C(=O)OC)(C2)C13 (stereo not given in full),inactive
8,Cc1nc2ccccn2c1P(=S)(N1CCCCC1)N1CCCCC1,-6.55 (active)
9,COc1ccccc1N1CCN(C(CNC(=O)Oc2ccccc2)c2cccnc2)CC1 (stereo not given),-6.58 (active)
10,COC(=O)C(c1ccccc1)N1CCCCCC1 (stereo not given),inactive
11,COC(=O)C1=C(c2ccccc2)C[C@@H]2CC[C@H]1N2C(=O)NCc1ccco1,inactive
12,COC(=O)C1=C(c2cc3ccccc3s2)C[C@@H]2CC[C@H]1N2C(=O)NCc1cccc2ccccc12,inactive
13,COC(=O)C1=C(c2cc3ccccc3s2)C[C@@H]2CC[C@H]1N2C(=O)NC(C)C,inactive
14,O=C(NCC(c1cccnc1)N1CCN(c2ccccc2)CC1)Oc1ccccc1 (stereo not given),inactive
15,C/C(=N/O)c1ccc2ccc3ccccc3c2c1,inactive
